Results published in PubChem BioAssay (NCATS).
Active and inactive are the calls of the source.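 The calls were made as follows: active = calcium activation more than 3 SD above the typical response in the agonist read; inactive = the rest.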 Residues, ends and D or L forms follow the SMILES beside them. *: point of attachment. Cbz = O=C(OCc1ccccc1)*

Target: Thyrotropin-releasing hormone receptor (Homo sapiens) (UniProt P34981)
Experiment: qHTS for Small Molecule Agonists and Allosteric Enhancers of Human TRH Receptor: Validation Screen for Agonists (AID 493127);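 also: intracellular calcium rise by fluo-8 fluorescence before TRH EC20 addition; 0% is about no effect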
Settings: TRH receptor agonist cell assay; at 2 µM; hits give high values
From the text: NIH Chemical Genomics Center [NCGC]
NIH Molecular Libraries Probe Centers Network [MLPCN]
Assay Submitter (PI): Marvin Gershengorn
This project aims to identify small drug-like molecules that activate (agonists) the thyrotropin releasing hormone (TRH) receptor (TRHR) or enhance its TRH-stimulated activity (allosteric enhancers). TRHR, a drug-accessible cell surface receptor expressed in specific brain regions, and its ligand TRH have been implicated in several central nervous system disorders, including depression and anxiety. Small molecule TRHR agonists or allosteric enhancers that are metabolically stable and able to cross the blood-brain barrier might serve as probes to elucidate the roles of brain TRH receptors in animal models, and might be valuable as lead compounds for the development of drugs to treat patients with central nervous system disorders.
Upon TRHR-Gq activation in TRHR cells, intracellular calcium is released from stores in the endoplasmic reticulum. […] This validation screen measures compound-induced activation of calcium release.
For the HTS assay freshly prepared cells are plated at a density of 2000/well in 3 ul of complete DMEM medium containing 10% serum in 1536-well plates and cultured over night at 37 C in a humidified incubator with 5% CO2. The next day, 2 ul of a no wash calcium dye (ABD Bioquest) was added to the cells and plates were incubated at room temperature for 1 hour. For the assay, assay plates were loaded into the FDSS kinetic plate reader. A 10 cycle (1 second/cycle) baseline measurement is taken and then the FDSS online 1536 pintool delivers 23 nl of compound library (as well as TRH controls) to the plate. The plate is measured for kinetically at 1 cycle/sec for 180 seconds and is considered to be the agonist portion of the assay (eg, compounds which activate a positive calcium response during this portion are flagged as potential agonists). Following the 180 second read, 1 ul of either an EC20 (positive modulation assay) is delivered by an onboard pipette head. Measurements are taken kinetically for an additional 180 seconds.
TRHR FDSS Screening Protocol
1. Reagent, 3 uL 2000 cells/well 1536 TC treated Black plate in media containing 10% FCS
2. Time, 18 hours, 33.5C 5% CO2 (cells grown at 37C)
3. Reagent, 2 uL ABD fluo-8 Ca dye
4. Time, 30 min-1.5hrs hours, Room temp (6 plates/batch)
5. Detector, EX 480/EM 530C, FDSS 10 cycles baseline (1sec/cycle)
6. Compound, 23 nL of stock solution from library
7. Detector, EX 480/EM 530C, FDSS 230 cycles (1sec/cycle) Agonist mode
8. Compound, 1 ul EC20 of TRH made up in HEPES HBSS, 10 nM final
9. Detector, EX 480/EM 530C, FDSS 100 cycles (1sec/cycle) Potentiator mode

Sequence of Thyrotropin-releasing hormone receptor (Homo sapiens) (P34981 whole entry, looked up): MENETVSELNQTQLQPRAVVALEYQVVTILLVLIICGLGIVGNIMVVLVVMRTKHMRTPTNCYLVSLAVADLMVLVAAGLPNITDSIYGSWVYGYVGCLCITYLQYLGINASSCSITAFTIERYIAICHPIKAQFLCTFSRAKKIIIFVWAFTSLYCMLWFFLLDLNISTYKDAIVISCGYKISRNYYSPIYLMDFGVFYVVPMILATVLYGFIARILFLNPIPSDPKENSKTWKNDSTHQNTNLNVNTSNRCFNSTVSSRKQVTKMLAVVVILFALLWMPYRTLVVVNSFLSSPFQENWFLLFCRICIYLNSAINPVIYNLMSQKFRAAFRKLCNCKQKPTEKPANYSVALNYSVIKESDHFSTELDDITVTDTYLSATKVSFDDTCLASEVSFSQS

SMILES | activation
C[C@@H](NCCc1ccc(O)cc1)[C@@H](O)c1ccc(O)cc1 | 1.12% (inactive)
NC(N)=NC(N)=Nc1ccccc1 | 0.75% (inactive)
CCC1(O)CC2CN(CCc3c([nH]c4ccccc34)[C@@](C(=O)OC)(c3cc4c(cc3OC)N(C)C3[C@]45CCN4CC=C[C@@](CC)([C@@H](OC(C)=O)[C@]3(O)C(=O)OC)[C@H]45)C2)C1 (stereo not given in full) | -0.125% (inactive)
O=C(O)C1=CC(=C(c2ccc(O)c(C(=O)O)c2)c2ccc(O)c(C(=O)O)c2)C=CC1=O | 1% (inactive)
NC(C(=O)N[C@@H]1C(=O)N2C(C(=O)O)=C(Cl)CS[C@H]12)c1ccccc1 (stereo not given in full) | 0.938% (inactive)
CCCCCCN(CCCCCC)C(=O)Cc1c(-c2ccc(F)cc2)[nH]c2ccccc12 | -4% (inactive)
S=C(S)N1CCCC1 | -0.188% (inactive)
CC1CNCCN1S(=O)(=O)c1cccc2cnccc12 (stereo not given) | 1.25% (inactive)
CC(N)=NCCCC[C@@H](N)C(=O)O | 1.31% (inactive)
Cc1nc(N=Nc2ccc(C(=O)O)cc2)c(COP(=O)(O)O)c(C=O)c1O | 0.125% (inactive)
NCC(O)(CS(=O)(=O)O)c1ccc(Cl)cc1 (stereo not given) | 0.25% (inactive)
CC1=C(/C=C/C(C)=C/C=C/C(C)=C\C(=O)O)C(C)(C)CCC1 | 0.75% (inactive)
CC1CCN(CC[C@H]2CCCN2S(=O)(=O)c2cccc(O)c2)CC1 | 2.44% (inactive)
COc1cc(C(O)C(=O)O)ccc1O (stereo not given) | 1.12% (inactive)
CCCn1c(=O)c2[nH]c(C3CCCC3)nc2n(CCC)c1=O | -3.88% (inactive)
COc1ccc(NC(=O)c2ccc(-c3ccc(-c4noc(C)n4)cc3C)cc2)cc1N1CCN(C)CC1 | 2.25% (inactive)
CC(=O)/C(C)=N/O | 0.0625% (inactive)
COc1ccc2c(c1)CCC1C2CC[C@@]2(C)C1CC[C@@H]2NCCCCCCN1C(=O)C=CC1=O (stereo not given in full) | 0.25% (inactive)
NC1(C(=O)O)CC1 | 0.688% (inactive)
COc1ccc2c(c1)c(CC(=O)O)c(C)n2Cc1ccc(Cl)cc1 | -0.188% (inactive)

SMILES | activation
COc1cc(CNC(=O)CCCCCCC(C)C)ccc1O | -5.38% (inactive)
O=C(O)C1=CCCNC1 | 0.875% (inactive)
O=c1ccn([C@@H]2O[C@H](COP(=O)(O)OP(=O)(O)O)[C@@H](O)[C@H]2O)c(=O)[nH]1 | 0.188% (inactive)
NC1CCN(O)C1=O (stereo not given) | 0.875% (inactive)
O=C1C2C=CC=CC2=NC(=S)N1CCN1CCC(=C(c2ccc(F)cc2)c2ccc(F)cc2)CC1 (stereo not given) | -4.38% (inactive)
[Li+] | 1.31% (inactive)
Cc1nc2c(OCc3ccccc3)cccn2c1CC#N | 0.25% (inactive)
OCC1NCC(O)C(O)C1O (stereo not given) | 0.938% (inactive)
CN1C2CCC1CC(OC(c1ccccc1)c1ccccc1)C2 (stereo not given) | 1.5% (inactive)
O=c1onc2n1-c1cc(Br)ccc1OC2 | 1.75% (inactive)
C[C@H](O)C(=O)C1=Nc2c(nc(N)[nH]c2=O)NC1 | 1.06% (inactive)
O=C(O)/C=C/c1ccc(O)c(O)c1 | 0.25% (inactive)
O=C(O)c1ccccc1Nc1ccccc1 | -4.31% (inactive)
COc1ccc(-c2ccc(N)[n+](CCCC(=O)O)n2)cc1 | 1% (inactive)
CC1C(=O)N(C)C(=O)c2nc[nH]c21 (stereo not given) | 1.25% (inactive)
N=C(N)SCCN | 0.688% (inactive)
CC(C)[C@H](NC(=O)OCc1ccccc1)C(=O)N[C@H](C=O)Cc1ccccc1 (Cbz-Val-Phe-aldehyde) | 0.25% (inactive)
CCCCCC[C@@H]([C@@H](C)O)n1cnc2c(N)ncnc21 | 0.875% (inactive)
CC(C)C[C@H](NC(=O)C1OC1C(=O)O)C(=O)NCCCCN=C(N)N (stereo not given in full) | 0% (inactive)
Cn1cc(C(F)(F)F)nc1-c1ccc(OCC(O)CNCCOc2ccc(O)c(C(N)=O)c2)cc1 (stereo not given) | 1.5% (inactive)
